The text below walks through data of PubChem BioAssay (NCATS).

The test system of assay [1] is Zika virus NS2B-NS3 protease (unlinked complex). Briefly: Primary screen GU Rhodamine qHTS for Zika virus inhibitors: Unlinked NS2B-NS3 protease assay (AID 1347159). Note: nearly all actives have a fitted effect of over 60% in size. Note: potency is the fitted concentration of half-maximal effect. In short, it runs like this:
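Noncovalent NS2B hydrophilic domain/NS3 protease complex (25 nM final) in 10 mM Tris-HCl pH 8.0, 0.01% Tween 20, preincubated 15 min with compounds (up to 114 microM), then 1.5 microM Rhodamine110 substrate. Fluorescence change over 15 min fitted to 4-parameter Hill.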

Assay [2] has as its system Zika virus NS2B-NS3 protease (linked construct). Kind of assay: Primary screen NINDS Rhodamine qHTS for Zika virus inhibitors (AID 1347160). Note: nearly all actives have a fitted effect of over 55% in size. In short, it runs like this:
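Purified NS2B-NS3 protease with the NS2B hydrophilic domain joined by a flexible linker (25 nM) in 10 mM Tris-HCl pH 8.0, 0.01% Tween 20, preincubated 15 min at RT with compound; Rhodamine110 peptide substrate 1.5 µM; fluorescence change over 15 min; 4-parameter Hill fit.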

Molecules are shown by their SMILES. Results filed as inconclusive are left out. Where a call stands in place of a potency, no number is given. Values without a mark were called inactive. Activity calls are given as the source filed them. Calls come from the whole dose curve; as a rule, active = well fitted inhibition curve with a large enough effect; inconclusive = small, poorly fitted or top-dose-only effect; inactive = no such curve, though single readings can be large or run the other way.

Turning to `CCCOc1ccn2c(C(C)=O)cc(-c3ccccc3S(C)(=O)=O)c2c1`, the Potency result in assay [1] and in assay [2] was “inactive” throughout.
Consider `COC(=O)C12C(=O)C(C)=C(O)C1(C)C(C)=CC1C34CCC(OC3=O)C(C)(C)C4CCC12C` (configuration not stated), for which the Potency entry in assay [1] and in assay [2] was “inactive” throughout.
Take `COC1CC(OC2CCC3(C)C(=CCC4C3CCC3(C)C(C(C)O)CCC43O)C2)OC(C)C1OC1OC(C)C(OC2OC(COC3OC(COC4OC(CO)C(O)C(O)C4O)C(O)C(O)C3O)C(O)C(O)C2O)C(OC)C1O` (configuration not stated): the Potency result in assay [1] and in assay [2] was “inactive” in each case.
For the compound `CC/C=C/CC1=C(CCCCCCCC(=O)O)CCC1=O`, the Potency entry in assay [1] and in assay [2] was “inactive” in each case.
Take `COc1cc(/C=C/C(=O)O[C@H]2[C@H](OC(=O)/C=C/c3cc(OC)c(O)c(OC)c3)O[C@H](CO[C@@H]3O[C@H](CO)[C@@H](O)[C@H](O)[C@H]3O)[C@@H](O)[C@@H]2O)ccc1O`: the Potency result in assay [1] and in assay [2] was “inactive” throughout.
With `O=C(O[C@H]1[C@@H]2C=CO[C@@H](O[C@@H]3O[C@H](CO)[C@@H](O)[C@H](O)[C@H]3O)[C@@H]2[C@@]2(CO)O[C@@H]12)c1ccc(O)c(O)c1`, the Potency result in assay [1] and in assay [2] was “inactive” in each case.
As for `CC/C=C\C[C@H]1C(=O)C=C[C@@H]1CCCCCCCC(=O)O`, the Potency in assay [1] was 35.5 µM (active). Besides, the Potency result in assay [2] was “inactive”.
In the same order, the values of `CC(C)C(C#N)O[C@@H]1O[C@H](CO[C@@H]2OC[C@](O)(CO)[C@H]2O)[C@@H](O)[C@H](O)[C@H]1O` (some centres not stated) are “inactive” and “inactive”.
On the same counts, the results for `CC1=CC[C@]2(C(=O)O[C@@H]3O[C@H](CO[C@@H]4O[C@H](CO)[C@@H](O[C@@H]5O[C@@H](C)[C@H](O)[C@@H](O)[C@H]5O)[C@H](O)[C@H]4O)[C@@H](O)[C@H](O)[C@H]3O)CC[C@]3(C)C(CCC4[C@@]5(C)C[C@@H](O)[C@H](O)[C@@](C)(CO)C5CC[C@]43C)C2C1C` (some centres not stated) are “inactive” and “inactive”.
In the case of `COC(=O)C1=C[C@@H](O)[C@@H](O)[C@H](O[C@@H]2O[C@H](COC(=O)/C=C/c3ccccc3)[C@@H](O)[C@H](O)[C@H]2O)C1`, the Potency result in assay [1] and in assay [2] was “inactive” each time.
Turning to `Cc1[nH]cnc1C1CCN(c2nc3cccc4c3n2CCC4=O)CC1`, the Potency result in assay [1] and in assay [2] was “inactive” each time.
With `c1ccc(C(OC2CCN(CCCc3nn[nH]n3)CC2)c2ccccc2)cc1`, the Potency result in assay [1] and in assay [2] was “inactive” in each case.
In the case of `CC(=O)OC[C@@]12[C@@H](OC(C)=O)C[C@@H](C)[C@](C)([C@@H]3C[C@H]4C=CO[C@H]4O3)[C@H]1CCC[C@]21CO1`, the Potency entry in assay [1] and in assay [2] was “inactive” each time.
With `CC1=C2[C@@H]([C@H](C)CC[C@H]2/C=C(\C)C(=O)O)[C@H](O)C1`, the Potency entry in assay [1] and in assay [2] was “inactive” throughout.
On to `COc1cc([C@H]2OC[C@@H]3[C@@H](c4ccc(O[C@@H]5O[C@H](CO)[C@@H](O)[C@H](O)[C@H]5O)c(OC)c4)OC[C@]23O)ccc1O`, for which the Potency result in assay [1] and in assay [2] was “inactive” throughout.
On to `N[C@H]1C[C@H]1c1ccc(-c2cccc(O)c2)cc1`, for which the Potency result in assay [1] and in assay [2] was “inactive” throughout.
For `O=C(NCc1ccc(OC(F)(F)F)cc1)C1c2ccccc2C(=O)N1C1CCOCC1` (configuration not stated), the Potency entry in assay [1] and in assay [2] was “inactive” in each case.
With `OCC1=CC[C@@H]2C=CO[C@@H](O[C@@H]3O[C@H](CO)[C@@H](O)[C@H](O)[C@H]3O)[C@H]12`, the Potency result in assay [1] and in assay [2] was “inactive” throughout.
`CC1(CO)CC[C@]2(C(=O)O[C@@H]3O[C@H](CO)[C@@H](O)[C@H](O)[C@H]3O)CC[C@]3(C)C(=CCC4[C@@]5(C)C[C@H](O)[C@H](O[C@@H]6OC[C@@H](O)[C@H](O)[C@H]6O)[C@@](C)(CO)C5CC[C@]43C)C2C1` (some centres not stated): the Potency result in assay [1] and in assay [2] was “inactive” throughout.
`CC(C)(C)c1cc(CN2CCN(CC(O)c3ccc(Cl)cc3)CC2)cc(C(C)(C)C)c1O` (configuration not stated): the Potency entry in assay [1] and in assay [2] was “inactive” in each case.
For `C=CC(C)(CC/C=C(\C)CC/C=C(\C)CC(O)/C=C(\C)C(=O)O)O[C@@H]1O[C@H](CO)[C@@H](O)[C@H](O)[C@H]1O[C@@H]1O[C@H](CO)[C@@H](O)[C@H](O)[C@H]1O` (some centres not stated), the Potency entry in assay [1] and in assay [2] was “inactive” throughout.
`CC(=O)c1c(O)cc2c(c1C)C(=O)CC(O)C2` (configuration not stated): the Potency entry in assay [1] and in assay [2] was “inactive” in each case.
For `CC1CCC2(C)C(CC(O)C(O)C23CO3)C1(C)CCC1=CC(=O)OC1O` (configuration not stated), the Potency result in assay [1] and in assay [2] was “inactive” in each case.
Take `CC1(C(=O)O)CCCC2(C)C1CCC13CC(CCC21)C1(CO)OC31` (configuration not stated): the Potency entry in assay [1] and in assay [2] was “inactive” throughout.
Turning to `CC(O)(CC(=O)O)CC(=O)O[C@@H]1[C@@H](O)[C@H](OCCc2ccccc2)O[C@H](CO)[C@H]1O` (some centres not stated), the Potency entry in assay [1] and in assay [2] was “inactive” throughout.
With `NS(=O)(=O)OC[C@@H]1C[C@@H](n2ccc3c(N[C@H]4CCc5ccccc54)ncnc32)C[C@@H]1O`, the Potency entry in assay [1] and in assay [2] was “inactive” each time.
